D1 antagonist – Antagonist of Human D 1 Dopamine Receptor: qHTS; activity change, negative = inhibition, % at 10 µM; HEK293 TREx D1 cells, calcium flux, dopamine EC80; stronger effect = lower value; D(1A) dopamine receptor (Homo sapiens), P21728; actives 3.2% (n = 360,000); in the data active = activity change below about -30%; also: % is scaled to controls: 0 for no effect and ±100 for the full control effect
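HEK293 T-REx cells expressing inducible, force-coupled D1 receptor; no-wash Ca dye, 30–90 min RT. Cmpd → 180 s read at 1 Hz → EC80 DA → 180 s read.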
USP2a inh – qHTS Assay for Inhibitors of Ubiquitin-specific Protease USP2a Using CHOP2 as the Reporter | Ubiquitin carboxyl-terminal hydrolase 2 (Homo sapiens), O75604 | USP2 core, Ub-CHOP2 coupled fluorogenic reporter, 485/531 | Potency, µM (top dose mostly 38.3 µM), inactives show at the top dose activity change, negative = inhibition, actives largely listed as inhibitors | actives 0.01% (n = 330,000) | AID 463254, 2010;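 also: potency is read from the fitted curve at half-maximal effect; plate controls were DMSO wells for no effect and full inhibition by NEM control for full effect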
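USP2 core (10nM final) preincubated 30min RT with compound in 20mM Tris-HCl pH 8.0, 2mM CaCl2, 2mM beta-mercaptoethanol, 0.05% CHAPS; 25nM Ub-CHOP2 plus 25nM reporter substrate added, fluorescence (Ex485/Em531) read after 60min.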
D1 ag – Allosteric Agonists of the Human D1 Dopamine Receptor: qHTS; D(1A) dopamine receptor (Homo sapiens), P21728; HEK293 T-REx D1 cells, calcium flux, agonist mode; activation, % at 2 µM; actives 1% (n = 360,000); in the data active = activation above about 30%; also: 0% is about no effect
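Agonism was scored from calcium flux recorded over 180 s (1 read/s) after pintool compound addition, following a 10-cycle baseline. Cells were inducible force-coupled HEK293 TREx D1, plated overnight at 30 C and loaded with no-wash calcium dye.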
GALK inh – qHTS Assay for Inhibitors of Human Galactokinase (GALK). Purified GALK, Kinase-Glo residual ATP luminescence. Potency, µM (doses to about 57.5 µM), for inactives: at the highest dose activity change, negative = inhibition, usual class: inhibitors. actives 0.007% (n = 270,000). AID 1868, 2009; also: potency is read from the fitted curve at half-maximal effect; % is scaled to controls: 0 for no effect and ±100 for the full control effect
Target sequence (P51570 whole entry, looked up): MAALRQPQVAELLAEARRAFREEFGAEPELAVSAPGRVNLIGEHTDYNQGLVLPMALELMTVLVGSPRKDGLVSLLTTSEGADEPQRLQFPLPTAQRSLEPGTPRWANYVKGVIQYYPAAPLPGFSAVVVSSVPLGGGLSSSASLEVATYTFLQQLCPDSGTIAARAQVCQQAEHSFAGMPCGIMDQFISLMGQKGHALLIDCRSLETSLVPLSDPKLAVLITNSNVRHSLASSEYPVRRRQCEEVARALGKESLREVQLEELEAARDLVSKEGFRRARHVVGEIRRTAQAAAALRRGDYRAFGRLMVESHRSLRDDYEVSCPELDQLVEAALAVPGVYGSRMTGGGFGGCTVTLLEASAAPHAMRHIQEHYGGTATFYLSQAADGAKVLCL
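Galactose (100 uM) and ATP (35 uM) were turned over by 5 nM GALK for 1 h at RT. Kinase-Glo Plus then converted the remaining ATP into a luminescent signal.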
Eya2 phos inh – qHTS Assay for Inhibitors of the Phosphatase Activity of Eya2; recombinant Eya2, OMFP fluorescence dephosphorylation (OMFP is methylfluorescein phosphate); actives 0.006% (n = 330,000); AID 488837, 2010; Potency, µM (highest dose often 76.9 µM), inactives show top-dose activity, negative = inhibition, actives largely listed as inhibitors; Protein phosphatase EYA2 (Homo sapiens), O00167; also: potency is read from the fitted curve at half-maximal effect; % is scaled to controls: 0 for no effect and ±100 for the full control effect
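Eya2 protein (added as 0.2 uM solution) was preincubated with compound for 10 min at ambient temperature in 50 mM HEPES pH 7.5, 50 mM NaCl, 5 uM MgCl2, 0.05% BSA, 1 mM DTT. OMFP (added at 50 uM) then reacted 10 min; fluorescence read at 485/525 nm.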
D1 PAM – Potentiators of Human D1 Dopamine Receptor: qHTS; D(1A) dopamine receptor (Homo sapiens), P21728; HEK293 TREx D1 cells, calcium flux, dopamine EC20 potentiation; potentiation, % at 10 µM; actives 0.036% (n = 360,000); AID 504651, 2011; in the data active = potentiation above about 30%; also: 0% is about no effect
An asterisk follows results filed as active; u = inconclusive; x = not tested or not shown. Only some compounds are listed: those with a hit (about 3.9% of all), similar ones and a draw of the others. Unless noted, calls follow the shape of the dose curve; as a rule, active = well fitted inhibition curve with a large enough effect; inconclusive = small, poorly fitted or top-dose-only effect, or effect the other way; inactive = flat fitted curve, though single readings scatter.

SMILES | D1 antagonist | USP2a inh | D1 ag | GALK inh | Eya2 phos inh | D1 PAM
O=C(Cn1[nH]c(=O)c2ccccc2c1=O)N1CC=C(c2ccccc2)CC1 | -30.4* | -0.3% | 3.5 | -0.8% | 29.4% | -8.3
CC(C)[C@@H]1CC[C@@H](C)C[C@@H]1P(=O)(c1ccccc1)c1ccccc1 | x | x | x | x | -13.0% | x
Cc1ccc(CNC(=O)c2cc3c(=O)n(C)c4ccccc4c3n2C)o1 | -44.6* | 3.0% | -0.5 | 2.5% | 14.5% | x
COc1ccc2cc(CNc3ccc(C)cc3)c(=O)n(CC(=O)Nc3ccc(C)cc3Cl)c2c1 | 12.5 | x | 1.5 | x | x | -2.2
Cc1ccc(CNC(=O)c2nnn(Cc3ccc(F)cc3)c2N)cc1 | -9.1 | x | 7.9 | x | x | -3.5
Cc1c(OCC(=O)OC(C)(C)C)ccc2c3c(c(=O)oc12)CCC3 | -13.3 | -1.6% | 10.9 | -5.8% | -10.6% | -5.3
O=C(Nc1cccc(C(=O)OCc2cc(=O)n3nc(C4CC4)sc3n2)c1)c1ccccc1 | 16.6 | x | 0.9 | x | x | -0.1
CCN(CC)c1ccc(-n2nc3cc(C)c(NC(=O)c4ccccc4F)cc3n2)cc1 | -4.9 | x | 0.4 | x | x | 1.4
Cc1c(Cl)cccc1NC(=O)CN1C(=O)CSc2ccc(S(=O)(=O)N3CCCC3)cc21 | -7.4 | x | 1.9 | x | x | -4.8
CCCCSc1nc(O)cc(=O)n1CC | -8.6 | 1.9% | 38.1* | 10.2% | -2.9% | -2.2
O=[N+]([O-])c1ccc(N/N=C2/CCCCC2c2ccccn2)cc1 (stereo not drawn) | -59.4* | 3.3% | 2.2 | 0.4% | -26.0% | 9.3
O=C(Cc1ccc(Cl)cc1)Nc1cc(S(=O)(=O)N2CCOCC2)ccc1N1CCCC1 | -4.8 | 1.0% | -3.7 | 2.9% | -4.7% | -0.3
O=S(=O)(Nc1ccc2c(c1)OCO2)c1cccc(Br)c1 | -34.1* | 2.4% | -0.1 | x | -3.5% | -1.2
Cc1ccc(C)c(NC(=O)C(=O)NCCCN2CCOCC2)c1 | -3.9 | 1.1% | 0.5 | -0.6% | -2.4% | 0.8
CCOc1ccc(NC(=O)C2CCN(S(=O)(=O)c3ccc4c(c3)oc(=O)n4C)CC2)cc1 | -11.3 | x | -1.2 | x | x | -2.7
COc1ccc(C(=O)Nc2cccc(C(=O)O)c2)cc1S(=O)(=O)N1CCCC1 | 7.8 | 0.8% | -0.9 | -2.9% | -7.5% | 0.1
O=C(Nc1ccc(Br)cc1F)c1ccc2nsnc2c1 | -33.1* | 2.5% | 3.7 | -1.3% | -13.1% | -4.3
c1ccc(Cc2noc(CN3CCN(C4CCc5ccccc5C4)CC3)n2)cc1 (stereo not drawn) | 0.7 | -1.6% | 31.8* | 0.1% | -12.0% | 4.9
O=C(Nc1ccc(N2CCOCC2)cc1N1CCOCC1)c1ccc(Cl)cc1 | -13.6 | 2.5% | 2.5 | -4.2% | 6.0% | 3.1
O=C(O)c1cccc(-c2ccc(/C=N/Nc3ccc([N+](=O)[O-])cc3)o2)c1 | 4.2 | 1.9% | 102.9* | x | -2.5% | 2.6
COc1ccccc1N1CCN(C(=O)Nc2ccc(F)c(Cl)c2)CC1 | -56.8* | 1.6% | 2.0 | -0.5% | -10.2% | -2.9
COC(=O)c1c(C)oc2ccc(N(C(=O)c3ccncc3)S(=O)(=O)c3cc(C)ccc3C)cc12 | 26.2 | x | 0.4 | x | x | -0.6
CCN(CC)C(=O)c1sc2c(c1C)c(=O)n(-c1ccc(Cl)c(Cl)c1)c(=O)n2Cc1ccccc1C#N | -14.5 | x | 1.9 | x | x | -2.2
C=CCn1c(CCC(=O)O)ccc1-c1ccccc1 | -56.0* | -0.5% | 2.6 | -0.2% | 1.4% | -2.0
COc1cccc(CNC(=O)c2cc(=O)[nH]c3ccc(S(=O)(=O)N4CCCC4)cc23)c1 | -8.1 | x | 2.5 | x | x | -0.5
SMILES | D1 antagonist | USP2a inh | D1 ag | GALK inh | Eya2 phos inh | D1 PAM
Cc1cc(O)c(NC(=S)NC(=O)c2ccc(-c3ccc(Cl)cc3)o2)cc1C | -34.0* | 3.8% | 2.2 | 0.7% | 8.9% | -2.1
COc1ccccc1N1CCN(C(=O)CCCNC(=O)Cn2cnc3sc(C)c(C)c3c2=O)CC1 | 11.6 | 0.7% | -1.1 | -3.8% | 6.8% | -0.6
O=C(c1ccncc1)c1ccc(NC(=O)c2cccs2)cc1 | -34.5* | -3.2% | 12.3 | -2.6% | 2.3% | -16.4
CCc1ccc(Nc2cc(C)nc3nc(Cc4ccc(Cl)cc4)nn23)cc1 | 6.0 | x | 4.0 | x | x | -0.3
CCc1ccc(NC(=O)CC2C(=O)N(c3ccc(F)cc3)C(=O)N2Cc2ccc(F)cc2)cc1 (stereo not drawn) | -30.5* | x | 0.8 | x | x | -4.0
O=C(Nc1ccc(/C=C/c2nc3ccccc3o2)cc1)c1c(F)cccc1F | -41.9* | 0.2% | 8.4 | 0.2% | 3.5% | -10.2
Cc1ccc(C)c(Nc2nnc(-c3ccc(C)c(S(=O)(=O)N4CCN(C)CC4)c3)c3ccccc23)c1 | -30.6* | x | -2.7 | x | x | 0.7
O=C(CSc1cccc[n+]1[O-])N1CCCCCC1 | -33.9* | -0.5% | 2.5 | 9.9% | -3.5% | 0.8
O=C(COC(=O)C1CCC(N2C(=O)C3C4CCC(C4)C3C2=O)CC1)c1ccc(F)cc1 (stereo not drawn) | -34.6* | -3.0% | 11.9 | 0.1% | -21.2% | -8.6
COc1ccc(/C=C(/NC(=O)c2ccco2)C(=O)N2CCCCCC2)cc1OC | 29.3 | 1.2% | 35.8* | -4.4% | 3.1% | -1.9
COc1ccccc1NC(=O)CSCc1cc(=O)c2c(C)cc(C)cc2[nH]1 | -3.8 | x | 2.4 | x | x | -3.2
COc1ccccc1CNC(=O)c1cc(C)nc2ccccc12 | -31.2* | -0.8% | 0.9 | 12.2% | -15.7% | -3.2
CC(C)c1ccc(OC(=O)c2cc(-c3ccccc3)on2)cc1 | -23.0 | x | 17.6 | x | x | -1.4
CCc1nnc(SCC(=O)Nc2ccc(N3CCOCC3)cc2)o1 | -4.0 | 2.9% | -0.1 | 0.3% | -2.0% | 1.0
CCCCCC[N+](C)(C)CCSSCC[N+](C)(C)CCCCCC | -4.0 | 2.2% | 4.2 | 5.2% | 18.3% | 4.1
COc1ccccc1NC(=O)C(=O)N/N=C(\C)CC(=O)Nc1ccccn1 | -35.0* | 1.7% | 1.2 | 5.7% | -14.0% | -6.4
Cn1c(CSCc2ccc(Cl)cc2)nnc1SCC(=O)Nc1nccs1 | -49.4* | 2.5% | 19.1 | 0.1% | 0.3% | -8.7
Cc1ccc(NC(=O)Nc2nnc(N(C)C3CCCCC3)s2)c(Cl)c1 | -3.3 | x | 1.6 | x | x | -0.5
COc1ccccc1NC(=O)c1sc2nc(C)c(C(=O)Nc3ccc(C)cc3C)c(-c3ccc(Br)cc3)c2c1N | -15.1 | x | 12.1 | x | x | 0.6
COc1cccc(/C=C2\SC(=S)N(CCC(=O)N3CCCCC3CCO)C2=O)c1 (stereo not drawn) | -31.5* | -7.6% | 4.6 | 2.2% | -9.3% | -1.0
CCOC(=O)C1CCCN(CC(=O)Nc2cc(C)cc(C)c2)C1 (stereo not drawn) | -39.5* | -1.8% | 2.9 | 0.3% | 1.9% | -2.9
COc1ccccc1C(=O)N1CCN(Cc2cc(=O)oc3cc(C)ccc23)CC1 | -8.3 | x | -0.4 | x | x | -2.9
